The record followed here is publication PMC9911399, “Two distinct binding modes provide the RNA-binding protein RbFox with extraordinary sequence specificity”.

Numbering of substitutions follows the chain as printed; changes in the protein carry UniProt numbers. Over roughly 16,000 sequences, “ka relative to ugcaugu” has its median near 0.096; the highest 2% begin near 0.35. The sample holds the highest values, similar sequences and a random draw of the others, so the mix is not that of the screen.

The labels stand for the following.
T1: RBFOX1 RRM RbFoxmut (Fox-RRM*) (Homo sapiens, UniProt Q9NWB1 109-208, R118D;E147R;N151S;E152T)
T1 sequence: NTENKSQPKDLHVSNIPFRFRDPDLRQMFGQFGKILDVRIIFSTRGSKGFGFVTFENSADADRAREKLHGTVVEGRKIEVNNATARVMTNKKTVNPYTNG

B1: UCCCACC (DNA:RNA)
RNA: GGGAGACCGGAAUUCAGAUUGUCCUCCCACCUUAAAUCCCGUCGUAGCCACCA
DNA 1: CAATCTGAATTCCGGTCTCCC
DNA 2: TGGTGGCTACGACGGGATT
B2: GAGACGU (DNA:RNA)
RNA: GGGAGACCGGAAUUCAGAUUGUCCGAGACGUUUAAAUCCCGUCGUAGCCACCA
DNA 1: CAATCTGAATTCCGGTCTCCC
DNA 2: TGGTGGCTACGACGGGATT
B3: CGUCCCU (DNA:RNA)
RNA: B2 RNA with G25C, A26G, G27U, A28C, G30C
DNA 1: CAATCTGAATTCCGGTCTCCC
DNA 2: TGGTGGCTACGACGGGATT
B4: ACGGCGC (DNA:RNA)
RNA: B2 RNA with G25A, A26C, A28G, U31C
DNA 1: CAATCTGAATTCCGGTCTCCC
DNA 2: TGGTGGCTACGACGGGATT
B5: AGAGAUA (DNA:RNA)
RNA: B1 RNA with U25A, C26G, C27A, C28G, C30U, C31A
DNA 1: CAATCTGAATTCCGGTCTCCC
DNA 2: TGGTGGCTACGACGGGATT
B6: AAUCCAU (DNA:RNA)
RNA: B2 RNA with G25A, G27U, A28C, G30A
DNA 1: CAATCTGAATTCCGGTCTCCC
DNA 2: TGGTGGCTACGACGGGATT
B7: GGAAACG (DNA:RNA)
RNA: B2 RNA with A26G, G27A, C29A, G30C, U31G
DNA 1: CAATCTGAATTCCGGTCTCCC
DNA 2: TGGTGGCTACGACGGGATT
B8: ACGCCAA (DNA:RNA)
RNA: B2 RNA with G25A, A26C, A28C, G30A, U31A
DNA 1: CAATCTGAATTCCGGTCTCCC
DNA 2: TGGTGGCTACGACGGGATT
B9: GAAUCAG (DNA:RNA)
RNA: B2 RNA with G27A, A28U, G30A, U31G
DNA 1: CAATCTGAATTCCGGTCTCCC
DNA 2: TGGTGGCTACGACGGGATT
B10: GAAUCGA (DNA:RNA)
RNA: B2 RNA with G27A, A28U, U31A
DNA 1: CAATCTGAATTCCGGTCTCCC
DNA 2: TGGTGGCTACGACGGGATT
B11: GGAAUCA (DNA:RNA)
RNA: B2 RNA with A26G, G27A, C29U, G30C, U31A
DNA 1: CAATCTGAATTCCGGTCTCCC
DNA 2: TGGTGGCTACGACGGGATT
B12: GGCGUUG (DNA:RNA)
RNA: B2 RNA with A26G, G27C, A28G, C29U, G30U, U31G
DNA 1: CAATCTGAATTCCGGTCTCCC
DNA 2: TGGTGGCTACGACGGGATT
B13: GUUAUCA (DNA:RNA)
RNA: B2 RNA with A26U, G27U, C29U, G30C, U31A
DNA 1: CAATCTGAATTCCGGTCTCCC
DNA 2: TGGTGGCTACGACGGGATT
B14: GAUUCAG (DNA:RNA)
RNA: B2 RNA with G27U, A28U, G30A, U31G
DNA 1: CAATCTGAATTCCGGTCTCCC
DNA 2: TGGTGGCTACGACGGGATT
B15: CCCGGCG (DNA:RNA)
RNA: B1 RNA with U25C, C28G, A29G, C31G
DNA 1: CAATCTGAATTCCGGTCTCCC
DNA 2: TGGTGGCTACGACGGGATT
B16: GAUCGAA (DNA:RNA)
RNA: B2 RNA with G27U, A28C, C29G, G30A, U31A
DNA 1: CAATCTGAATTCCGGTCTCCC
DNA 2: TGGTGGCTACGACGGGATT
B17: GUCAUCA (DNA:RNA)
RNA: B2 RNA with A26U, G27C, C29U, G30C, U31A
DNA 1: CAATCTGAATTCCGGTCTCCC
DNA 2: TGGTGGCTACGACGGGATT
B18: CGAUCGA (DNA:RNA)
RNA: B2 RNA with G25C, A26G, G27A, A28U, U31A
DNA 1: CAATCTGAATTCCGGTCTCCC
DNA 2: TGGTGGCTACGACGGGATT
B19: GGCGUCG (DNA:RNA)
RNA: B1 RNA with U25G, C26G, C28G, A29U, C31G
DNA 1: CAATCTGAATTCCGGTCTCCC
DNA 2: TGGTGGCTACGACGGGATT
B20: GAACCAG (DNA:RNA)
RNA: B2 RNA with G27A, A28C, G30A, U31G
DNA 1: CAATCTGAATTCCGGTCTCCC
DNA 2: TGGTGGCTACGACGGGATT
B21: AGGUGCA (DNA:RNA)
RNA: B2 RNA with G25A, A26G, A28U, C29G, G30C, U31A
DNA 1: CAATCTGAATTCCGGTCTCCC
DNA 2: TGGTGGCTACGACGGGATT
B22: GUAUUCU (DNA:RNA)
RNA: B2 RNA with A26U, G27A, A28U, C29U, G30C
DNA 1: CAATCTGAATTCCGGTCTCCC
DNA 2: TGGTGGCTACGACGGGATT
B23: UCCUAGU (DNA:RNA)
RNA: B1 RNA with C28U, C30G, C31U
DNA 1: CAATCTGAATTCCGGTCTCCC
DNA 2: TGGTGGCTACGACGGGATT
B24: UUCUCAG (DNA:RNA)
RNA: B1 RNA with C26U, C28U, A29C, C30A, C31G
DNA 1: CAATCTGAATTCCGGTCTCCC
DNA 2: TGGTGGCTACGACGGGATT
B25: CGGCGAA (DNA:RNA)
RNA: B2 RNA with G25C, A26G, A28C, C29G, G30A, U31A
DNA 1: CAATCTGAATTCCGGTCTCCC
DNA 2: TGGTGGCTACGACGGGATT
B26: GUUUAAG (DNA:RNA)
RNA: B2 RNA with A26U, G27U, A28U, C29A, G30A, U31G
DNA 1: CAATCTGAATTCCGGTCTCCC
DNA 2: TGGTGGCTACGACGGGATT
B27: UCCCAUG (DNA:RNA)
RNA: B1 RNA with C30U, C31G
DNA 1: CAATCTGAATTCCGGTCTCCC
DNA 2: TGGTGGCTACGACGGGATT
B28: GGCGAUG (DNA:RNA)
RNA: B1 RNA with U25G, C26G, C28G, C30U, C31G
DNA 1: CAATCTGAATTCCGGTCTCCC
DNA 2: TGGTGGCTACGACGGGATT
B29: GAUGUCG (DNA:RNA)
RNA: B2 RNA with G27U, A28G, C29U, G30C, U31G
DNA 1: CAATCTGAATTCCGGTCTCCC
DNA 2: TGGTGGCTACGACGGGATT
B30: GGAAUCG (DNA:RNA)
RNA: B2 RNA with A26G, G27A, C29U, G30C, U31G
DNA 1: CAATCTGAATTCCGGTCTCCC
DNA 2: TGGTGGCTACGACGGGATT
B31: GUCGAUG (DNA:RNA)
RNA: B1 RNA with U25G, C26U, C28G, C30U, C31G
DNA 1: CAATCTGAATTCCGGTCTCCC
DNA 2: TGGTGGCTACGACGGGATT
B32: GUCGUCG (DNA:RNA)
RNA: B1 RNA with U25G, C26U, C28G, A29U, C31G
DNA 1: CAATCTGAATTCCGGTCTCCC
DNA 2: TGGTGGCTACGACGGGATT
B33: CGUCCCG (DNA:RNA)
RNA: B1 RNA with U25C, C26G, C27U, A29C, C31G
DNA 1: CAATCTGAATTCCGGTCTCCC
DNA 2: TGGTGGCTACGACGGGATT

The target of this assay is T1, RBFOX1 RRM RbFoxmut (Fox-RRM*). Nature of the assay: EMSA; HiTS-Eq, 1 nM pool, 10 min; buffer printed only for the single-RNA assays: 10 mM Tris pH 7.5, 150 mM NaCl, 3.4 mM EDTA, 0.001% NP-40, 30 C. The following applies: tags: His6 N-terminal (pET28a); label: 5' 32P. In short, it runs like this: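 Purified RbFox RRM, wild type or mutant, was incubated for 10 min in 50 µL with 1 nM of a 5′-radiolabelled RNA pool carrying 7 randomized nucleotides, whose flanks were annealed to DNA oligonucleotides, over a series of increasing protein concentrations. Unbound RNA was resolved on 8% native PAGE, cut out, reverse-transcribed, barcoded by PCR and sequenced on an Illumina HiSeq 2500. Relative association constants were derived from changes in read counts for each RNA species versus the control reaction and normalised to the cognate motif.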
Background: Mobility shift assays separate free from complexed probe on a gel.
For the molecule B1, the binding signal is 0.0864 KA relative to UGCAUGU. Under B2 stands 0.0818 KA relative to UGCAUGU. Under B3 stands 0.0565 KA relative to UGCAUGU; under B4, 0.119 KA relative to UGCAUGU; under B5, 0.15 KA relative to UGCAUGU.

For B6, the binding signal was 0.074 KA relative to UGCAUGU. On to B7, for which the binding signal is 0.0703 KA relative to UGCAUGU. The same measure for B8: 0.0795 KA relative to UGCAUGU. On to B9, for which the binding signal was 0.389 KA relative to UGCAUGU. Regarding B10, the binding signal was 0.561 KA relative to UGCAUGU.

For the molecule B11, the binding signal was 0.426 KA relative to UGCAUGU. Regarding B12, the binding signal is 0.367 KA relative to UGCAUGU.

B13: the binding signal was 0.18 KA relative to UGCAUGU. For the molecule B14, the binding signal was 0.155 KA relative to UGCAUGU. Under B15 stands 0.098 KA relative to UGCAUGU. Under B16 stands 0.113 KA relative to UGCAUGU; under B17, 0.129 KA relative to UGCAUGU; under B18, 0.0748 KA relative to UGCAUGU.

B19: the binding signal is 0.203 KA relative to UGCAUGU. Under B20 stands 0.105 KA relative to UGCAUGU; under B21, 0.21 KA relative to UGCAUGU; under B22, 0.0952 KA relative to UGCAUGU. Under B23 stands 0.117 KA relative to UGCAUGU. B24: the binding signal is 0.0887 KA relative to UGCAUGU. The same measure for B25: 0.0938 KA relative to UGCAUGU.

Consider B26, for which the binding signal is 0.131 KA relative to UGCAUGU. B27: the binding signal was 0.0994 KA relative to UGCAUGU. Under B28 stands 0.404 KA relative to UGCAUGU; under B29, 0.145 KA relative to UGCAUGU. The same measure for B30: 0.387 KA relative to UGCAUGU; for B31: 0.141 KA relative to UGCAUGU. Under B32 stands 0.15 KA relative to UGCAUGU. On to B33, for which the binding signal was 0.0717 KA relative to UGCAUGU.
